Assay outcomes: PubChem, National Center for Advancing Translational Sciences (NCATS)
DRD3 antagonist: qHTS of D3 Dopamine Receptor Antagonist: qHTS; D(3) dopamine receptor (Homo sapiens), P35462; D3R cells, DiscoveRx beta-arrestin luminescence, antagonist mode; hits give low values; max response, negative = inhibition, %; actives 2.5% (n = 360,000); in the data active means max response below about -50%; inconclusive means no clear call, values can overlap the other calls; further: on the % scale 0 is the no-effect control and ±100 the full control effect
Target sequence (P35462 whole entry, looked up): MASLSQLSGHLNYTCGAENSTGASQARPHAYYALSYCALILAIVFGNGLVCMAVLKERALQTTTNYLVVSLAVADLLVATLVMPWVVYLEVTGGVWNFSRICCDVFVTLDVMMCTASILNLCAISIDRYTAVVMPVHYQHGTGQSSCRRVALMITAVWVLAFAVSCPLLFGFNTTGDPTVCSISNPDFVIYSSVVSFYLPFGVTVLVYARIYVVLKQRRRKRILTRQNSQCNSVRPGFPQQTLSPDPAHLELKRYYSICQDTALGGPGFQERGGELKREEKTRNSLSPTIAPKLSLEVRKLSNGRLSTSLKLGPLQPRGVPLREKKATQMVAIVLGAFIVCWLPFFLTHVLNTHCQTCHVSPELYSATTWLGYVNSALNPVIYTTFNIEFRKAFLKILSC
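Cells expressing the human receptor were seeded at 1500 cells/well, incubated overnight at 37 degrees C in 5% CO2, then exposed to library compounds with dopamine controls for 90 minutes at 37 degrees C before luminescent detection.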
MCF10A rerep: A quantitative high throughput screen for small molecules that induce DNA re-replication in MCF 10a normal breast cells. MCF 10A DNA re-replication, Hoechst nuclear intensity, 48 h. Potency, µM (series often up to 46.1 µM), inactives show top-dose activity, positive = re-replication, most hits filed as activators. actives 2.9% (n = 350,000). AID 624296, 2012; further: potency means the concentration at half of the fitted maximal effect; % of control where 0% means no effect; nearly all actives have a fitted effect of over 50% in size
KB-V1 cytotox: qHTS assay for MDR1-selective chemotherapeutics: Primary screen using the drug-selected MDR subline cells KB-V1; KB-V1 MDR cells viability, CellTiter-Glo, 72 h; Potency, µM (doses to about 46.1 µM), actives largely listed as cytotoxic; actives 3.4% (n = 400,000); further: potency means the concentration at half of the fitted maximal effect; on the % scale 0 is the no-effect control and ±100 the full control effect; nearly all actives have a fitted effect of over 60% in size
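Cells of the MDR subline KB-V1 are plated, dosed with compound at multiple concentrations, and incubated 72 h at 37 degrees C; CellTiter-Glo is then added and luminescence read after 10 min.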
KB-3-1 cytotox: qHTS assay for MDR1-selective chemotherapeutics: Primary screen using the parental adenocarcinoma cell KB-3-1; KB-3-1 viability, CellTiter-Glo ATP luminescence, 72 h; Potency, µM (series often up to 46.1 µM), hits mostly cytotoxic; actives 1.4% (n = 400,000); AID 1347075, 2019; further: potency means the concentration at half of the fitted maximal effect; on the % scale 0 is the no-effect control and ±100 the full control effect; nearly all actives have a fitted effect of over 60% in size
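KB-3-1 cells, DMEM (no phenol red) + 10% FBS; compound by pin transfer, 72 h, 37 °C. Readout: CellTiter-Glo luminescence after 10 min. Data normalized, curve-fitted.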
DRD3 agonist: qHTS of D3 Dopamine Receptor Agonist: qHTS | D(3) dopamine receptor (Homo sapiens), P35462 | D3R DiscoveRx beta-arrestin cells, luminescence, 90 min | max activation, % | actives 0.58% (n = 410,000) | AID 652048, 2013; in the data active means max activation above about 30%; further: 0% is about no effect
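Agonist mode: compounds and dopamine controls were applied to plated cells for 90 min at 37 degrees C after an overnight attachment at 1500 cells/well. Luminescent read-out followed 30 - 60 minutes at room temperature with DiscoveRx detection reagent.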
SW480 rerep: A quantitative high throughput screen for small molecules that induce DNA re-replication in SW480 colon adenocarcinoma cells; SW480 DNA re-replication, Hoechst DNA content imaging, 48 h; actives 1.8% (n = 340,000); Potency, µM (titrated, usually from 46.1 µM), inactives show top-dose re-replication activation, actives largely listed as activators; further: potency means the concentration at half of the fitted maximal effect; % of control where 0% means no effect; nearly all actives have a fitted effect of over 55% in size
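Treated cells incubate 48 hr (37 C, 5% CO2), are stained 40 min with Hoechst, and nuclear fluorescence is enumerated; a rise in nuclei with high DNA signal marks re-replication.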
The depositor's hits bear a star; i = inactive; ? = inconclusive; . = no result given; [ ] = another dose, or the depositor's remark. Sampled rows, rich in hits. Any-hit rate of the full collection: about 8.9%. Unless noted, the call rests on the fitted dose curve; in most records, active means well fitted curve in the direction sought with a large enough effect; inconclusive means small, poorly fitted or top-dose-only effect, or another doubt; inactive means no such curve, though single readings can be large; an effect the other way counts as inactive or inconclusive.

SMILES	DRD3 antagonist	MCF10A rerep	KB-V1 cytotox	KB-3-1 cytotox	DRD3 agonist	SW480 rerep
CC(=O)c1cccc(NC(=S)NCCc2ccc(Cl)cc2)c1	?	13.7%	18.4µM*	?	-24.9	-0.5%
CNCCC=C1c2ccccc2C=Cc2ccccc21	-77.2*	14.8%	?	i	-81.4	?
COc1ccc(CCNc2nc(SCc3ccc(Cl)cc3)nc3ccccc23)cc1OC	.	.	.	.	1.8	.
O=C(NNC(=O)c1ccccc1OCc1ccccc1)c1ccccc1O	30.4	0.3%	i	?	1.7	?
Cc1ccccc1/C=C/C12NC(=O)CN1c1ccccc1C2(C)C (centres undefined)	19.2	3.2%	i	i	30.8*	2.8%
CS(=O)(=O)c1ccc(CNC(=O)C2(C(F)(F)F)CC(CCCO)CCCO2)cc1 (centres undefined)	0.0	-49.2%	?	5.8µM*	-14.1	0.0%[9.22 µM]
CC(C)(C)c1nc2ccccc2c2nnc(SCC(=O)Nc3nc4ccccc4s3)n12	11.5	9.5%	?	i	16.2	-0.4%
CN(C)c1ccc(/C=C2\Oc3ccc(C#Cc4cccc(N)c4)cc3C2=O)cc1	44.3	4.61µM*	i	?	56.3*	5.17µM*
CCOC(=O)CCc1c(C)nc2cc(-c3cc(OC)cc(OC)c3)[nH]n2c1=O	.	.	i	i	-0.2	.
Nc1nc2ccc(N3CCOCC3)cc2s1	-76.0*	-36.1%	i	i	-8.5	-5.9%
Cc1ccc(NC(=S)NC(NC(=O)c2ccco2)C(Cl)(Cl)Cl)cc1 (centres undefined)	0.9	16.4µM*	i	i	3.1	9.3%
O=C(CSc1nnc(-c2cccnc2)s1)Nc1ccnc2ccccc12	13.0	1.3%	1.64µM*	2.31µM*	2.8	-9.4%
CC(=O)c1ccc(NC(=O)CSc2nnc(-c3ccncc3)n2-c2ccccc2)cc1	.	.	i	i	6.0	.
N=c1sccn1CC(=O)N1CCc2ccccc21	-65.2*	1.3%	i	i	2.7	-6.2%
CC(C)(C)C1CCC(N2CCN(c3ccccc3)CC2)CC1 (centres undefined)	-53.3*	5.1%	i	i	1.1	-8.4%
Cc1ccc(N2C(=O)CS(=O)(=O)C23C(=O)N(Cc2ccc(Cl)cc2)c2ccccc23)cc1C (centres undefined)	.	.	?	i	-3.7	.
CC(=O)Nc1ccc(NC(=O)C(C)Oc2ccc(Cl)cc2Cl)cc1 (centres undefined)	1.5	1.6%	i	i	1.5	?
Cc1nnc(N2CCN(c3ccccc3)CC2)c2c1nnn2Cc1ccc(F)cc1	.	.	i	i	3.9	.
Cc1cccc(OCCCCc2c(C)n[nH]c2C)c1C	29.7	?	16.4µM*	?	11.7	-3.6%
CCCCCCN1C[C@H](n2cc(COC(=O)c3ccccc3)nn2)[C@@H](O)C[C@@H]1c1ccc(Cl)cc1	18.3	.	20.6µM*	?	12.6	.
COc1ccc(-c2cc3nc4n(c(=O)c3s2)CCC4)cc1	26.8	-6.5%	i	i	0.3	-5.8%
Cc1ccc(OCC(=O)Nc2cccc(OCc3cc(=O)n4cccc(C)c4n3)c2)cc1C	.	.	i	i	-9.1	.
O=C(CN1C(=O)COc2ccccc21)N(Cc1ccc2c(c1)OCO2)CC1CCCO1 (centres undefined)	8.5	?	4.11µM*	i	-0.6	-4.3%
COc1cc(Cl)c(C)cc1NC(=O)CSc1cc(=O)n(C)c2cc(Cl)ccc12	.	.	i	i	-23.0	.
O=C(Nc1ccccc1F)c1oc2ccccc2c1NC(=O)c1c(F)cccc1F	.	.	i	i	5.1	.
O=C(CCC(=O)c1ccc(Oc2ccccc2)cc1)Nc1ccc(Cl)cc1Cl	5.1	?	i	i	-3.2	5.8µM*
CCc1ccc(NC(=O)CSc2nnc(-c3nonc3NC(C)=O)n2-c2ccccc2)cc1	.	.	i	i	-0.1	.
